The source of these data is ChEMBL document CHEMBL3988442, “University of Dundee, Small-Polar-MMV Screening Library” (2021).

The test system of this assay is Trypanosoma brucei. As to the kind of experiment: Trypanosoma brucei 72 hour study. Type of assay: functional, organism-based. Also on record: scale not given: in the data most compounds retested in dose-response had high values.

About 960 (1.5%) of roughly 66,000 compounds showed an effect of 50% or more. Shown is part of a subset that was picked to be rich in strong results.

Take `CN1CCC2(CC1)CN(C(=O)c1cnccn1)Cc1ccccc12.O=C(O)C(F)(F)F`: the “Percent Effect” value (30 µM, 30.03 µM) is listed as -7.96%.
For the compound `Cc1ccc(N(C)C2CCN(C(=O)c3ccsc3)CC2)nn1`, for the setting “30 µM, 30.03 µM”, the “Percent Effect” value is 59.68%.
As to `CCOc1ccc(Cl)cc1C1CCCCN1.Cl` (stereo not drawn), the “Percent Effect” value (30 µM, 30.03 µM) is on record as -10.24%.
As to `CCc1ncc2c(n1)CN(Cc1cccc3c1OCCO3)CC2`, where the note is “30 µM, 30.03 µM”, the “Percent Effect” value is -15.38%.
On to `CC1c2ncc(COc3cccnc3)n2CCN1Cc1cnn(C)c1.O=C(O)C(F)(F)F.O=C(O)C(F)(F)F` (stereo not drawn), for which the “Percent Effect” value (30.3 µM, […]) is recorded as 2.727%.
On the same count and under the same terms, next, `Cl.OC1CCN(c2cncc(CCC3CCCN3)n2)CC1` (stereo not drawn): -6.285%; `Cc1ccc(OCc2nnc(SCC3CCCN(C)C3)o2)cc1` (stereo not drawn): -4.572%; `COC1CCN(C(=O)Cc2csc(-c3ccccc3)n2)CC1`: 99.67%.
On the same count and under the same terms, next, `Cc1cc(NCCN)nc2ccccc12.O=[N+]([O-])O`: -46.24%; `Cc1ccc(C)c(-n2cc(CN3CC[C@@H](O)C3)c(-c3ccccc3)n2)c1`: 100.3%.
For the compound `Cc1ccc(CN2CC3(CCN(C(=O)c4cscn4)C3)C2)o1.O=C(O)C(F)(F)F`, the “Percent Effect” value (30 µM, 30.03 µM) is listed as -9.237%.
For `O=C(O)C(F)(F)F.O=C([C@H]1CC[C@@H]2[C@@H](CCN2C2CCCCC2)O1)N1CCOCC1`, for the setting “30.3 µM, […]”, the “Percent Effect” value is 2.517%.
On to `CCn1nnc2c1C(COCC(=O)N(C)C)CN(Cc1ccco1)C2.O=C(O)C(F)(F)F` (stereo not drawn), for which the “Percent Effect” value (30.3 µM, […]) worked out at -38.68%.
Turning to `CCc1c(C)nn2c(O)cc(C3CCN(C(=O)c4cnn(C)c4)C3)nc12` (stereo not drawn), where the note is “30.3 µM, […]”, the “Percent Effect” value is -13.28%.
Turning to `COCC(=O)N1CCCC(COc2ccccc2C)C1` (stereo not drawn), the “Percent Effect” value (30 µM, 30.03 µM) is on record as -51.53%.
On to `Cc1nc(CN2CCCC(N(C)CCCc3ccccc3)C2)no1` (stereo not drawn), for which the “Percent Effect” value (30.3 µM, […]) is -9.572%.
With `Cc1cc(-c2cnc(NCc3ccc4c(c3)OCO4)nc2C(C)C)on1`, for the setting “30.3 µM, […]”, the “Percent Effect” value amounted to 70.78%.
For the compound `COc1cccc([C@@]2(O)CC[C@@H]3CN(C(=O)c4ccn(C)n4)C[C@@H]32)c1`, the “Percent Effect” value (30.3 µM, […]) is on record as 1.75%.
Turning to `Cn1ncc2c(N3CC(N4CCCCC4)C3)nc(C3CCCC3)nc21`, the “Percent Effect” value (30 µM, 30.03 µM) is -31.56%.
In the case of `CC(C)CN(Cc1nc2c(cnn2C)c(=O)[nH]1)CC(C)C`, the “Percent Effect” value (30.3 µM, […]) is 3.745%.
Take `CN(c1ccc(CNC(=O)c2ccc(O)nc2)cc1)C1CCCCC1`: the “Percent Effect” value (30 µM, 30.03 µM) was -19.08%.
Regarding `COCCN1C(=O)C[C@H]2[C@H]1CCN2Cc1cccc(C#N)c1.O=C(O)C(F)(F)F`, the “Percent Effect” value (30 µM, 30.03 µM) is 17.08%.
Consider `COC(=O)c1ccc2c(-c3ccnc(N[C@@H](C)CO)n3)c[nH]c2c1`, for which, under “30.3 µM, […]”, the “Percent Effect” value is reported as 47.11%.
On to `O=C(Nc1nccs1)c1csc(NC2CCCC2)n1`, for which, under “30 µM, 30.03 µM”, the “Percent Effect” value is reported as 93.86%.
In the case of `O=C1NCC(c2ccc(Cl)cc2)Cc2[nH]c(CCN3CCOCC3)nc21` (stereo not drawn), under “30.3 µM, […]”, the “Percent Effect” value is -6.17%.
Regarding `CC(NC(=O)c1ccc(=O)n(C)c1)c1ccccc1-n1cccn1` (stereo not drawn), the “Percent Effect” value (30 µM, 30.03 µM) was -14.43%.
Consider `CC(C)N1CCC2(CC1)CC(NCc1ccccn1)c1ccccc1O2.O=C(O)C(F)(F)F.O=C(O)C(F)(F)F.O=C(O)C(F)(F)F` (stereo not drawn), for which, for the setting “30 µM, 30.03 µM”, the “Percent Effect” value is 2.75%.
Still for that read-out and setting: next, `COc1ccnc(NC(=O)c2ccsc2)c1`: 14.39%.
Regarding `CNCc1ccc([C@@H]2CN(C)C[C@H]2C(N)=O)cc1.Cl`, the “Percent Effect” value (30.3 µM, […]) is reported as -7.095%.
For `Cc1cc2ncc(CN(C)C)c(C3CCN(C)CC3)n2n1`, the “Percent Effect” value (30.3 µM, […]) stood at 99.05%.
On to `COc1ccc(CN2CCc3nc4ccsc4c(=O)n3CC2)c(C)c1C`, for which the “Percent Effect” value (30.3 µM, […]) is listed as 7.671%.
As for `CCCC(=O)N(CCCN1CCOCC1)c1nc2c(Cl)cccc2s1.Cl`, the “Percent Effect” value (30.3 µM, […]) worked out at 55.71%.
Take `CSCC[C@@H](CO)Nc1ccc(-c2nc(C3CC3)no2)cn1`: the “Percent Effect” value (30.3 µM, […]) was determined as 19.73%.
On to `CN(C)CCn1ccc2cc(NC(=O)NCc3ncnn3C)ccc21`, for which the “Percent Effect” value (30.3 µM, […]) is given as -3.411%.
As to `O=C(c1cnc(-c2ccco2)s1)N1CCCCC1Cn1cccn1` (stereo not drawn), for the setting “30.3 µM, […]”, the “Percent Effect” value is listed as -0.6425%.
On to `CN(C)C1COC2(CCN(Cc3ccc4c(c3)OCO4)CC2)C1.O=C(O)C(F)(F)F.O=C(O)C(F)(F)F` (stereo not drawn), for which, under “30.3 µM, […]”, the “Percent Effect” value is 39.28%.
The same measure, in the same setting: next, `c1ccc(-c2cc(CNCCN3CCCC3)c3nnnn3c2)cc1`: 99.79%.
Regarding `c1ccc(-c2cc(CNCCCN3CCCCC3)c3nnnn3c2)cc1`, the “Percent Effect” value (30.3 µM, […]) is recorded as -3.089%.
Regarding `c1ccc(-c2cc(CNCCN3CCOCC3)c3nnnn3c2)cc1`, the “Percent Effect” value (30.3 µM, […]) is -21.36%.
Take `O=C(N1CCOCC1)N1CCc2ncnc(NC3CCC3)c2CC1.O=C(O)C(F)(F)F`: the “Percent Effect” value (30.3 µM, […]) is -46.89%.
Consider `O=C(Cn1cccn1)Nc1ccc(N2CCCCC2)cc1`, for which, where the note is “30 µM, 30.03 µM”, the “Percent Effect” value is listed as -14.86%.
As for `Cc1cccnc1[C@]1(O)CC[C@H]2CN(Cc3cccc(Cl)c3Cl)C[C@H]21.O=C(O)CC(O)(CC(=O)O)C(=O)O`, the “Percent Effect” value (30.3 µM, […]) is given as -4.562%.
With `Cc1ccc(SC2CCCC2)c(C(=O)NCCO)c1`, where the note is “30 µM, 30.03 µM”, the “Percent Effect” value is -19.93%.
On the same count and under the same terms, next, `COc1cccc(CNCc2c(C(C)C)nn(C)c2N(C)C)c1OC`: 101.8%.
Turning to `COc1ncccc1CNCc1c(C(C)C)nn(C)c1N(C)C`, the “Percent Effect” value (30.3 µM, […]) is listed as 0.2022%.
As for `Cc1ccc(C(O)CNCc2c(C(C)C)nn(C)c2N(C)C)cc1` (stereo not drawn), under “30 µM, 30.03 µM”, the “Percent Effect” value came out at 54.73%.
For the compound `COCc1ccccc1CNCc1c(C(C)C)nn(C)c1N(C)C`, the “Percent Effect” value (10 µM) is -17.78%.
Still for that read-out and setting: next, `CC(C)c1nn(C)c(N(C)C)c1CNCC(O)c1cccc(F)c1` (stereo not drawn): -45.99%.
With `CC(C)c1nn(C)c(N(C)C)c1CNCC(O)c1ccccc1` (stereo not drawn), the “Percent Effect” value runs as follows: (30.3 µM, […]) 9.453%; (10 mM, 10 mM as filed; unlikely as a test dose) -25.34%.
As to `Cc1ccc(CN(CCCN2CCOCC2)Cc2[nH]cnc2C)o1.O=C(O)CC(O)(CC(=O)O)C(=O)O`, under “30.3 µM, […]”, the “Percent Effect” value is reported as -12.11%.
With `CN(C)CCNC(=O)C1Cc2nc(-c3ccccc3)sc2N1CC1CC1.O=C(O)C(F)(F)F` (stereo not drawn), where the note is “30.3 µM, […]”, the “Percent Effect” value is recorded as 23.06%.
`O=C(C1CCOCC1)N1CCc2onc(COc3cccnc3)c2C1.O=C(O)C(F)(F)F`: the “Percent Effect” value (30.3 µM, […]) is on record as -638.1%.
As to `COc1cc(CN(C)[C@@H]2COC[C@H]2c2ccc(F)cc2)cc(OC)c1.O=C(O)CC(O)(CC(=O)O)C(=O)O`, under “30.3 µM, […]”, the “Percent Effect” value was -25.55%.
Take `Cc1ccc(N2CC[C@H]3O[C@@H](C(=O)N4CCCO4)CC[C@H]32)nn1.O=C(O)C(F)(F)F`: the “Percent Effect” value (30.3 µM, […]) is -45.1%.
`COc1ccc(CNC(=O)Nc2cccnc2N2CCCC2)cc1OC`: the “Percent Effect” value (30.3 µM, […]) is on record as -31.53%.
Consider `COc1ccc(CNC(=O)Nc2cccnc2N2CCCC2)cc1O`, for which, for the setting “30 µM, 30.03 µM”, the “Percent Effect” value was found to be 51.01%.
Regarding `COc1ccc(CNC(=O)Nc2cccnc2N2CCCC2)cc1`, the “Percent Effect” value (30.3 µM, […]) is -33.31%.
As to `CC1CCN(CC(=O)NC2CCN(C(C)c3ccccc3)CC2)CC1.Cl` (stereo not drawn), the “Percent Effect” value (30.3 µM, […]) turned out to be 21.99%.
Regarding `COc1ccc(CN2CCC3(CC2)CCN(c2cnn(C)c2)C3=O)cc1.O=C(O)C(F)(F)F`, under “30 µM, 30.03 µM”, the “Percent Effect” value is recorded as 29.53%.
Consider `CN(Cc1n[nH]c2c1CCC2)c1nc(C2CCCC2)nc2c1CNC2`, for which, where the note is “30 µM, 30.03 µM”, the “Percent Effect” value is reported as -1.405%.
For the compound `CN(C)c1nc2c(c(N(C)Cc3n[nH]c4c3CCCC4)n1)CCNCC2`, the “Percent Effect” value (30 µM, 30.03 µM) stood at 21.59%.
For `CN(Cc1n[nH]c2c1CCCC2)c1nc(C2CC2)nc2c1CCNCC2`, the “Percent Effect” value (30 µM, 30.03 µM) stood at 53.53%.
